{
  "source": "PubChem BioAssay AID743311",
  "about": "(Broad Institute, 2014)",
  "note": "Potency and affinity values are given separately. Calls of active or inactive are those of the source. No rule for the calls is given here.",
  "data": [
    {"assay": "toxicity to HepG2 liver cells – cell-based, plate reader, dry powder, set 6, cytotoxicity control, dose response (AID 743311)", "details": "series mostly up to 26 µM; activity change, negative = cytotoxicity: at the top concentration", "values": [
      {"smiles": "CC(C)c1ccccc1NCCn1c(=S)[nH]c2ccccc21", "activity change, negative = cytotoxicity": "-15.4% (inactive)"},
      {"smiles": "CS(=O)(=O)c1ccc(OCCn2cnc3ccccc32)cc1", "activity change, negative = cytotoxicity": "22.4% (inactive)"},
      {"smiles": "CSc1nc2ccccc2n1CCOc1ccccc1", "activity change, negative = cytotoxicity": "-20.3% (inactive)"},
      {"smiles": "CCCCc1nc2ccccc2n1CCOc1ccccc1", "activity change, negative = cytotoxicity": "16.6% (inactive)"},
      {"smiles": "CCCc1nc2ccccc2n1CCOc1ccccc1", "activity change, negative = cytotoxicity": "18.3% (inactive)"},
      {"smiles": "Clc1ccc(OCCn2cnc3ccccc32)c(Cl)c1", "activity change, negative = cytotoxicity": "1.13% (inactive)"},
      {"smiles": "Cc1ccccc1OCCn1cnc2ccccc21", "activity change, negative = cytotoxicity": "15.2% (inactive)"},
      {"smiles": "CSc1nc2ccccc2n1CCOc1cc(C)ccc1C(C)C", "activity change, negative = cytotoxicity": "4.69% (inactive)"},
      {"smiles": "CSc1nc2ccccc2n1CCOc1ccc(C)cc1", "activity change, negative = cytotoxicity": "20% (inactive)"},
      {"smiles": "COc1cc(C)ccc1OCCn1cnc2ccccc21", "activity change, negative = cytotoxicity": "-1.63% (inactive)"},
      {"smiles": "Cc1ccc(OCCn2cnc3ccccc32)c(C)c1", "activity change, negative = cytotoxicity": "0.724% (inactive)"},
      {"smiles": "Cc1cccc(OCCn2c(=S)[nH]c3ccc(C(F)(F)F)cc32)c1", "activity change, negative = cytotoxicity": "0.759% (inactive)"},
      {"smiles": "CC(C)Oc1ccc(OCCn2cnc3ccccc32)cc1", "activity change, negative = cytotoxicity": "22.7% (inactive)"},
      {"smiles": "Cc1ccc(OCCn2cnc3ccccc32)c(C(C)C)c1", "activity change, negative = cytotoxicity": "-8.61% (inactive)"},
      {"smiles": "Clc1ccccc1OCCn1cnc2ccccc21", "activity change, negative = cytotoxicity": "33.7% (inactive)"},
      {"smiles": "CC(C)(C)c1ccc(OCCn2cnc3ccccc32)cc1", "activity change, negative = cytotoxicity": "4.09% (inactive)"},
      {"smiles": "FC(F)(F)c1cccc(OCCn2cnc3ccccc32)c1", "activity change, negative = cytotoxicity": "27.1% (inactive)"},
      {"smiles": "OCc1nc2ccccc2n1CCOc1ccccc1", "activity change, negative = cytotoxicity": "6.61% (inactive)"},
      {"smiles": "Cc1cccc(OCCn2cnc3ccccc32)c1", "activity change, negative = cytotoxicity": "19.8% (inactive)"},
      {"smiles": "COc1ccc(OCCn2cnc3ccccc32)cc1", "activity change, negative = cytotoxicity": "18.3% (inactive)"}
    ]}
  ]
}
